DT40 TDP1 CPT = growth inhibition of DT40 Tdp1-/-;hTDP1 cells with camptothecin (screen for TDP1 inhibitors); chicken DT40 Tdp1-/-;hTDP1 cells + 20 nM CPT, ATP luminescence, 48 h; Potency, µM (highest dose often 46.2 µM), most hits filed as inhibitors; hit rate 12% among 420,000; further: nearly all actives have a fitted effect of over 55% in size
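Chicken DT40 Tdp1-/- cells stably complemented with human TDP1 were seeded at 400 cells/well in medium containing 20 nM camptothecin, exposed to pin-transferred compounds, and grown at 37 °C for at least 48 hr. Viability was read as ATP luminescence.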
DRD3 antagonist = D3 dopamine receptor (human) antagonism; P35462; D3R cells, DiscoveRx beta-arrestin luminescence, antagonist mode; active compounds read low; max response, negative = inhibition, %; hit rate 2.5% among 360,000; AID 652054; in the data active means max response below about -50%; inconclusive means no clear call, values can overlap the other calls
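Cells expressing the human receptor were seeded at 1500 cells/well, incubated overnight at 37 degrees C in 5% CO2, then exposed to library compounds with dopamine controls for 90 minutes at 37 degrees C before luminescent detection.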
ClpP mod = qHTS Assay for Activators of ClpP | ATP-dependent Clp protease proteolytic subunit (Bacillus subtilis (strain 168)), P80244 | purified B. subtilis ClpP, FRET peptide cleavage, 20 min | Potency, µM (top dose mostly 57.5 µM) | hit rate 1.9% among 340,000 | AID 651965, 2013; active means well fitted falling curve with a large enough effect; inconclusive means small, poorly fitted or top-dose-only effect; inactive means no such curve, though single readings can be large or run the other way; further: the source files actives as falling curves though it sought activators and does not explain the sign; nearly all actives have a fitted effect of over 65% in size
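Purified B. subtilis ClpP, 10 microg/mL final in Tris/HCl pH8 with KCl, BSA, glycerol and Tween-20, cleaved an Abz/nitrotyrosine-quenched decapeptide. Fluorescence (ex 320, em 430) was read at 0 and 20 min at room temperature. Delta was normalized to 5.8 microM ADEP and DMSO/no-enzyme controls.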
TDP1 cell noCPT = qHTS for Inhibitors of human tyrosyl-DNA phosphodiesterase 1 (TDP1): qHTS in cells in absence of CPT; DT40 Tdp1-/- hTDP1 cells, no CPT, ATP luminescence, 48 h; Potency, µM (doses to about 46.2 µM), usual class: inhibitors; hit rate 15% among 420,000; further: nearly all actives have a fitted effect of over 55% in size
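Growth kinetics read by CellTiter-Glo luminescence after ≥48 hr at 37 °C. Cells: DT40 Tdp1-/- stably carrying human TDP1, 400 per well, compound exposure in the absence of CPT (DMSO vehicle).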
IL1B secr inh = blocks inflammasome-driven IL-1 beta release; THP-1 LPS/ATP IL-1B secretion, AlphaLISA, 16 h; active compounds read low; activity change, % at 57.5 µM; hit rate 4.7% among 360,000; in the data active means activity change below about -50%; inconclusive means mostly about -30% to -49%
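Secreted IL-1B measured by AlphaLISA bead assay after 16 h compound exposure of THP-1 cells; compounds (final up to 57.5 uM) added 1 h before LPS (250 ng/mL) and ATP (1.25 mM) stimulation; lower signal means less secretion.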
D3 ag = agonists of human D3 dopamine receptor; P35462; D3R DiscoveRx beta-arrestin cells, luminescence, 90 min; max activation, %; hit rate 0.58% among 410,000; in the data active means max activation above about 30%
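Agonist-mode cell screen: cells plated at 1500/well and incubated overnight at 37 °C, then exposed to library compounds for 90 min at 37 °C. Detection reagent was added for 30–60 min at room temperature, and luminescence was read.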
Numbers stand for hits; 0 = inactive; ? = inconclusive; - = no result shown; ! = not confirmed by another sample. Sampled rows, rich in hits. Any-hit rate of the full collection: about 21%. Unless noted, the call rests on the fitted dose curve; in most records, active means well fitted inhibition curve with a large enough effect; inconclusive means small, poorly fitted or top-dose-only effect; inactive means flat fitted curve, though single readings scatter.

SMILES | DT40 TDP1 CPT | DRD3 antagonist | ClpP mod | TDP1 cell noCPT | IL1B secr inh | D3 ag
Cc1ccc(CCNC(=O)c2cc(S(=O)(=O)N3CCCC3)cn2C)cc1 | 0 | -145 | 0 | 0 | 0 | 0
O=C(CCN1CCCCC1)Nc1ccc(Br)cc1 | 0 | -69 | 0 | 0 | 0 | 0
COc1ccc2c(CC(=O)OCC(=O)Nc3cccc(C)c3)coc2c1 | 0 | 0 | 0 | 0 | 0 | 0
O=C(NC1CCN(Cc2ccccc2)CC1)c1ccc(S(=O)(=O)NCc2ccco2)cc1 | ? | ? | 0 | ? | ? | 0
COc1ccc(-n2c(=O)/c(=C\c3cccs3)s/c2=C(/C#N)C(=O)NCCN2CCOCC2)cc1 | 13µM | 0 | - | ? | 0 | 0
CC(=O)Nc1ccc(NC(=O)Cn2cc3c(n2)CCCCC3)cc1 | 0 | - | 0 | 0 | - | 0
CN1CCC(N(C)C(=O)c2ccc(Cl)c(S(=O)(=O)Nc3cc(Cl)ccc3Cl)c2)CC1 | 0 | 0 | 0 | 0 | 0 | 0
CC1CCN(C(=O)CSC2=NS(=O)(=O)c3cc(F)ccc3N2)CC1 | 0 | 0 | - | 0 | 0 | 0
CCCSc1nc2sc3c(c2c(=O)[nH]1)CC(C)CC3 (centres undefined) | ? | 0 | - | 16µM | 0 | 0
CCOc1ccc(CCn2c3c(c(=O)[nH]c2=O)C(NC(=O)c2cccc(F)c2)(C(F)(F)F)C(=O)N3)cc1OCC (centres undefined) | 0 | - | 0 | 0 | - | 0
CCOC1(OCC)OC(c2ccccc2)=C(C#N)C(C=Cc2ccccc2)C1(OCC)OCC (centres undefined) | ? | 0 | 0 | 21µM | 0 | 0
COc1cc(/C=C2/SC(=S)N(Cc3ccccc3)C2=O)ccc1OS(C)(=O)=O | ? | 0 | 0 | ? | 0 | 0
Cc1ccc(CNC(=O)C(=O)NCC2OCCN2S(=O)(=O)c2ccc3c(c2)OCCO3)cc1 (centres undefined) | 26µM | 0 | 0 | 0 | 0 | 0
CCOc1ccc(NC(=O)CCS(=O)(=O)c2ccc3c(c2)n(C)c(=O)c(=O)n3C)cc1 | 0 | - | 0 | 0 | - | 0
COC(=O)c1ccc2c(=O)[nH]c(CCl)nc2c1 | 12µM | 0 | - | 15µM | -97 | 0
COC(=O)c1cc(OC)c(OC)cc1NC(=O)Nc1cccc(C(C)=O)c1 | ? | 0 | - | 0 | 0 | 0
O=C(CCSCc1cccc(Cl)c1)N1CCN(c2ccc(Cl)cc2)CC1 | ? | - | 0 | ? | - | 0
Cc1ccc(OCC(=O)Nc2ccncc2)cc1C | ? | 0 | 0 | ? | 0 | 0
Cc1ccc(NC(=O)c2c(NC(=O)C(F)(F)F)sc3c2CCCCC3)cc1 | 2.6µM | - | 0 | 3.7µM | - | 0
Cc1ccc2c(CNCc3cccc(Cl)c3)c(C(=O)O)n(Cc3ccc(F)cc3Cl)c2c1 | 3.26µM | - | 0 | 3.26µM | - | 0
COc1cc(NC(=O)COC(=O)CCc2cc(OC)c(OC)c(OC)c2)cc(OC)c1 | 0 | 0 | 0 | 0 | 0 | 0
CS(=O)(=O)c1ccc(Nc2nc(C(N)Cc3ccc(C(F)(F)F)cc3)cs2)cc1 (centres undefined) | 20.6µM | 0 | 0 | 0 | 0 | 0
CNC(=S)Nc1cccc(C(=O)OC)c1 | 0 | 0 | - | 0 | - | 0
COc1ccc(-c2c[n+](CC(=O)c3ccccc3)c3n2CCCCC3)cc1 | 7.31µM | -61.0 | 0 | 4.11µM | ? | 0
Cc1ccc(C)c(NC(=O)Cn2c(=O)n(Cc3ccccc3)c(=O)c3oc4ccccc4c32)c1 | 4.61µM | - | 0 | 5.8µM | - | 0
SMILES | DT40 TDP1 CPT | DRD3 antagonist | ClpP mod | TDP1 cell noCPT | IL1B secr inh | D3 ag
COc1ccc(Nc2c(-c3cc4ccccc4o3)nc3nc(C)cc(C)n23)cc1 | ? | 0 | 0 | ? | 0 | 0
CCOC(=O)c1cc(-c2ccccc2)n(CCCC(=O)Nc2cc(C)ccc2OC)c1C | 18µM | - | 0 | 23µM | - | 0
O=C(NCCc1ccccc1)c1cnc2sc(N3CCOCC3)nn2c1=O | 0 | - | 10µM | 0 | - | 0
COc1ccc2nc(/C=N/NC(=O)CCCCCNC(=O)OC(C)(C)C)ccc2c1 | 20.6µM | 0 | 0 | 18.4µM | 0 | 0
COc1cccc(Cc2nc3cccnc3n2C2CCN(Cc3ccc(C)s3)CC2)c1 | 0 | - | - | 0 | - | -
Fc1ccc(N2C(=S)SC(=Nc3ccccc3)C2=Nc2ccccc2)cc1 | ? | 0 | 0 | ? | 0 | 0
O=C(O)CCC(=O)Nc1ccc(-c2nnc(-c3ccco3)o2)cc1 | 0 | 0 | 0 | 0 | 0 | 0
CCO/C=C/C(O)(CNC(=O)c1ccc(C(C)(C)C)cc1)C(F)(F)F (centres undefined) | ? | ? | 0 | 16µM | 0 | 0
Cc1ccc(Cl)cc1N1CCN(C(=O)c2c(C)oc3ncnc(N4CCCCC4)c23)CC1 | 9.2µM | - | 0 | 6.5µM | - | 0
COc1cc(NC(=S)Nc2cccc(Cl)c2Cl)c(OC)cc1Cl | 0 | 0 | 0 | 0 | 0 | 0
O=C(NC1CCCCC1)N1CCC(c2nc(-c3ccc(S(=O)(=O)N4CCCC4)cc3)no2)CC1 | 10µM | 0 | 0 | 9.2µM | 0 | 0
CCCn1c(SCC(=O)c2cc(C)n(C3CC3)c2C)n[nH]c1=O | 0 | 0 | 0 | 0 | 0 | 0
O=C(Nc1ccccc1C(=O)OCc1cc(=O)n2nc(C3CC3)sc2n1)c1cccc(Cl)c1 | 0 | - | 0 | 0 | - | 0
NC(=O)c1cccc(N=Cc2cc(Cl)cc(Cl)c2O)c1 | 0 | 0 | - | 0 | 0 | 0
Cc1ccc(-n2nc3c(=O)n(CCCC(=O)NC(C)c4ccccc4)nc(C)c3c2C)cc1 (centres undefined) | 0 | - | 0 | ? | - | 0
CC1c2cc3c(cc2CCN1CC(=O)Nc1ccccc1)OCCCO3 (centres undefined) | 15µM | 0 | 0 | 23µM | 0 | 0
COc1cccc(F)c1C(C[N+](=O)[O-])c1c(N)n(C)c(=O)n(C)c1=O (centres undefined) | 4.61µM | 0 | 0 | 2.31µM | -99.9 | 0
COc1cc(OC)c(-c2nn3c(-c4ccco4)nnc3s2)cc1OC | ? | 0 | 28µM | 15µM | 0 | 0
CCN(Cc1ccccc1)S(=O)(=O)c1cc(C(=O)c2c(N)n(C)c(=O)n(C)c2=O)ccc1OC | ? | 0 | 0 | 29µM | 0 | 0
Cc1ccc(NCc2cccn2-c2nnc(N3CCCCCC3)s2)cc1 | ? | - | 0 | 16µM | - | 0
Cc1nn(-c2ccccc2)c2c1N(CCCC(=O)NCc1ccc(OC(C)C)cc1)C(=O)CS2 | 15µM | - | 0 | 7.3µM | - | 0
Cc1cccc(Nc2ncnc3onc(-c4cccc(Cl)c4)c23)c1C | 21µM | 0 | ? | 18µM | 0 | 0
CC(=O)Nc1cc(C(F)(F)F)ccc1Oc1cccc(Br)c1 | 23.1µM | 0 | 0 | 13µM | ? | 0
CC(=O)Nc1cccc(NC(=S)Nc2cccc(Cl)c2Cl)c1 | 0 | 0 | 0 | 0 | 0 | 0
COc1cccc(CN2CCNC(=O)C2CC(=O)N(C)C2CCCCC2)c1 (centres undefined) | 0 | 0 | 0 | 0 | 0 | 0
CN1CCC(CC(C(=O)N2CCCC2)(c2ccccc2)c2ccccc2)C1 (centres undefined) | 23µM | 0 | - | ? | 0 | 0

Compound activity as filed in PubChem.
